Data as given in PubChem BioAssay.
“And” between values parts separate entries of the source, which are not always exact repeats. Equal values may be shown once. More than one record can exist for a structure, and the calls need not agree. The source made the active and inactive calls. Cut-off read from the data, not from the text of the source: active = fold change permeability below about 0.7 or above about 1.3; inactive = in between.

Test: compounds altering in vitro BBB leakiness – cell-based, FITC-avidin fluorescence, HTS, primary screen (AID 1963498); note: test concentration not given here
Conditions: brain endothelial barrier, actives lie on both sides

Structure (SMILES)	fold change permeability
CNCCCC1c2ccccc2C=Cc2ccccc21	1.1 (inactive)
Cc1nc(Nc2cnn(C3CCNCC3)c2)nc2c1N(C)C(=O)c1cc3ccccc3cc1N2C	1 (inactive)
CC(C)NC[C@H](O)c1ccc(O)c(O)c1	1.2 (inactive) and 1.8 (active)
C[C@@H](O)[C@H]1C(=O)N2C(C(=O)O)=C(SCCN=CN)C[C@H]12	0.8 (inactive)
C[n+]1cccc(C(N)=O)c1	0.9 (inactive)
NC(=O)c1sc(-c2ccsc2)cc1N	0.9 (inactive)
CCC(=O)NS(=O)(=O)c1ccc(-c2c(-c3ccccc3)noc2C)cc1	0.9 (inactive)
CC(CN(C)C)CN1c2ccccc2CCc2ccccc21 (stereo unspecified)	1.4 (active)
N#C/C(=C1/SC[C@@H](c2ccc(Cl)cc2Cl)S1)n1ccnc1	1.6 (active)
COc1ccc2c(c1)c(CC(=O)O)c(C)n2C(=O)c1ccc(Cl)cc1	1.7 (active)
CC(=O)O[C@]1(C(C)=O)CC[C@H]2[C@@H]3C=C(Cl)C4=CC(=O)[C@@H]5C[C@@H]5[C@]4(C)[C@H]3CC[C@@]21C	1 (inactive)
O=C1CCC(N2C(=O)c3ccccc3C2=O)C(=O)N1 (stereo unspecified)	1.6 (active)
N#Cc1c(N2C[C@@H]3NCCO[C@H]3C2)c(F)cc2c(=O)c(C(=O)O)cn(C3CC3)c12	0.9 (inactive)
COc1cc(C(=O)OCCCN2CCCN(CCCOC(=O)c3cc(OC)c(OC)c(OC)c3)CC2)cc(OC)c1OC	1.5 (active)
CCCOC(=O)c1c(-c2ccccc2)nc(CC)c(C(=O)SCC)c1CCC	1.5 (active)
CC(C)C[C@H]1C(=O)N2CCC[C@H]2[C@]2(O)O[C@](NC(=O)[C@@H]3C=C4c5cccc6[nH]c(Br)c(c56)C[C@H]4N(C)C3)(C(C)C)C(=O)N12	1.1 (inactive)
